Experiments:
Assay in all cases: PBM binding z-score (relative to random genomic background probes); higher = stronger binding; sequences stand for … in GC…GCGATTGACAGCGTAGAATGAAGG
[1] = tested on: FXR:RXRa (NR concentration 270 nM, RXRa partner concentration 90 nM)
How it was run: (§1)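 Each nuclear receptor dimer, without ligand, was incubated for 1 h on custom Agilent 4×180K protein-binding microarrays. Binding was detected with antibodies against each partner (one per run), and scanned fluorescence was regression-normalized. The binding z-scores are referenced to random human genomic background probes.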

[2] = tested on: LXRa:RXRa (NR concentration 270 nM, RXRa partner concentration 90 nM)
How it was run: as §1

[3] = tested on: LXRa homodimer (NR concentration 270 nM)
How it was run: as §1

[4] = tested on: LXRb:RXRa (NR concentration 270 nM, RXRa partner concentration 90 nM)
How it was run: as §1

[5] = tested on: PPARa:RXRa (NR concentration 270 nM, RXRa partner concentration 90 nM)
How it was run: as §1

[6] = tested on: PPARg:RXRa (NR concentration 180 nM, RXRa partner concentration 90 nM)
How it was run: as §1

[7] = tested on: PPARg:RXRa 270nM:90nM, anti-RXR (NR concentration 270 nM, RXRa partner concentration 90 nM)
How it was run: as §1

[8] = tested on: PPARg:RXRa 30nM:10nM, anti-RXR (NR concentration 30 nM, RXRa partner concentration 10 nM)
How it was run: as §1

[9] = tested on: PPARg:RXRa 90nM:30nM, anti-RXR (NR concentration 90 nM, RXRa partner concentration 30 nM)
How it was run: as §1

| Sequence | PBM binding z-score [1] | PBM binding z-score [2] | PBM binding z-score [3] | PBM binding z-score [4] | PBM binding z-score [5] | PBM binding z-score [6] | PBM binding z-score [7] | PBM binding z-score [8] | PBM binding z-score [9] |
| --- | --- | --- | --- | --- | --- | --- | --- | --- | --- |
| CCGAGTAGGTTTCGAGGGGGCATTCAGTGCGAAT | 1.41 | 2.96 | 1.18 | 4.53 | 2.37 | -0.183 | 1.67 | 0.107 | 1.44 |
| CCGAGTAGGTTACGAGGTGGCATTCAGTGCGAAT | 0.103 | 2.1 | -0.445 | 0.601 | 1.61 | 1.79 | 2.03 | 0.157 | 1.16 |
| CTATGTTGGTTAAGGGGGTCATTCAGTTTGAAAG | 4.6 | 4.68 | 3.82 | 6.28 | 5.26 | 4.14 | 5.2 | 2.97 | 4.57 |
| CCGAGTAGGTTGCGAGGGGGCATTCAGTGCGAAT | 1.26 | 2.94 | 0.489 | 4.71 | 2.73 | 0.173 | 1.85 | 0.127 | 1.53 |
| TCGCGTAGGTTACGGGGGCATTCAGGGATGAAGA | 2.62 | 3.1 | 0.819 | 5.1 | 4.31 | 4.62 | 4.92 | 3.28 | 3.93 |
| TCGAGTAGGTTAGGGGGGCATTCAGGGATGAAGA | 3.28 | 3.15 | 1.42 | 5.64 | 3.3 | 5.66 | 4.97 | 3.63 | 5.01 |
| CCGAGTAGATTACGAGGGGGCATTCAGTGCGAAT | 0.841 | 2.24 | 0.791 | 3.36 | 1.75 | 0.167 | 0.849 | 0.0804 | 0.742 |
| CCATGTAGGTTAAGGGGGTCATTCAGTTTGAAAG | 4.98 | 4.71 | 3.76 | 6.22 | 5.88 | 7.38 | 7.13 | 4.55 | 6.52 |
| CAATGTAGGTTAAGGGGGTCATTCAGTTTGAAAG | 3.39 | 5.38 | 3.82 | 6.46 | 6.05 | 8.91 | 8.13 | 6.58 | 8.44 |
| CTATGTAGTTTAAGGGGGTCATTCAGTTTGAAAG | 4.48 | 4.76 | 3.99 | 6.25 | 5.3 | 4.03 | 5.19 | 2.68 | 4.56 |
| CCGAGTAGGTTACGAGGGGGGATTCAGTGCGAAT | 2.34 | 3.82 | 0.79 | 5.43 | 2.99 | 2.52 | 3.71 | 1.57 | 3.4 |
| TCGAGTAGGTTACTGGGGCATTCAGGGATGAAGA | 0.441 | 0.372 | -0.186 | 0.462 | 3.51 | 4.99 | 4.53 | 2.29 | 3.46 |
| TCGAGTATGTTACGGGGGCATTCAGGGATGAAGA | 2.26 | 2.6 | 0.591 | 4.72 | 2.9 | 1.94 | 3.22 | 2.44 | 3.35 |
| CCGAGTAGGTTACGAGGGGGCAATCAGTGCGAAT | 2.55 | 6.66 | 0.917 | 6.01 | 3.34 | 2.49 | 3.24 | 0.613 | 2.21 |
| CCGAGTAGGGTACGAGGGGGCATTCAGTGCGAAT | 1.83 | 4.84 | 0.674 | 4.44 | 2.53 | 0.709 | 1.58 | 0.0374 | 1.17 |
| CTATGTAGGTTAAGGGGCTCATTCAGTTTGAAAG | 0.164 | 0.226 | -0.199 | 1.35 | 4.02 | 6.99 | 6.59 | 4.66 | 6.73 |
| CTATGTAGGTTAAGGGGGTCCTTCAGTTTGAAAG | 1.09 | 1.76 | 0.414 | 3.75 | 4.29 | 6.59 | 6.57 | 4.47 | 6.41 |
| CTATGTAGGCTAAGGGGGTCATTCAGTTTGAAAG | 3.71 | 3.81 | 0.999 | 5.74 | 5.31 | 5.77 | 6.41 | 3.65 | 6.14 |
| CTATGTAGGTTAAGGGGGTCATGCAGTTTGAAAG | 5.42 | 4.98 | 1.95 | 6.22 | 6.35 | 9.11 | 8 | 6.71 | 8.07 |
| CAGAGTAGGTTACGAGGGGGCATTCAGTGCGAAT | 3.11 | 7.18 | 2.11 | 6.23 | 3.54 | 3.69 | 4.37 | 2.05 | 3.3 |
| TCGAGTAGGTTACGGGGGCACTCAGGGATGAAGA | 2.26 | 2.67 | 0.365 | 4.7 | 4.43 | 6.44 | 6.05 | 3.54 | 5.14 |
| TCGAATAGGTTACGGGGGCATTCAGGGATGAAGA | 3.92 | 3.9 | 1.2 | 5.78 | 5.11 | 5.71 | 5.84 | 4.46 | 5.39 |
| CTATGTAGGTTAAGGGGGACATTCAGTTTGAAAG | 1.22 | 1.63 | 0.816 | 3.58 | 5.12 | 8.82 | 8.59 | 7.64 | 9.61 |
| TCGAGTAGGCTACGGGGGCATTCAGGGATGAAGA | 1.68 | 1.1 | -0.259 | 3.17 | 2.56 | 1.6 | 2.51 | 1.38 | 1.8 |
| CTATGTAAGTTAAGGGGGTCATTCAGTTTGAAAG | 4.5 | 4.34 | 2.4 | 6.24 | 5.31 | 3.92 | 5.21 | 2.84 | 4.55 |
| CTATGTCGGTTAAGGGGGTCATTCAGTTTGAAAG | 4.86 | 5.24 | 4.38 | 6.42 | 5.65 | 5.4 | 6.26 | 3.98 | 5.7 |

| Sequence | PBM binding z-score [1] | PBM binding z-score [2] | PBM binding z-score [3] | PBM binding z-score [4] | PBM binding z-score [5] | PBM binding z-score [6] | PBM binding z-score [7] | PBM binding z-score [8] | PBM binding z-score [9] |
| --- | --- | --- | --- | --- | --- | --- | --- | --- | --- |
| CTATGTAGGTTCAGGGGGTCATTCAGTTTGAAAG | 5.43 | 5.56 | 4.57 | 6.31 | 5.86 | 5.72 | 6.22 | 3.18 | 5.1 |
| CCGAGTAGGTTACGAGGGGGTATTCAGTGCGAAT | 1.23 | 5.34 | 0.455 | 4.28 | 2.87 | 1.8 | 3.05 | 1.22 | 1.9 |
| CCGTGTAGGTTACGAGGGGGCATTCAGTGCGAAT | 2.88 | 7.45 | 2.37 | 6.73 | 3.56 | 2.16 | 3.34 | 1.52 | 2.52 |
| TCGAGTAGGTTACGGGGGCATTCAGGGATGAAGA | 2.79 | 2.81 | 0.777 | 5.02 | 4.38 | 5.95 | 5.71 | 3.3 | 5.07 |
| TCGAGTAGGTTACGGTGGCATTCAGGGATGAAGA | 0.0909 | 0.257 | -0.578 | 0.0794 | 1.81 | 1.73 | 2.29 | 1.44 | 1.9 |
| CCGAGTAGGTTACGAGGGGGCATTCAGTGCGAAT | 2.35 | 6.98 | 1.84 | 6.35 | 3.42 | 2.22 | 3.3 | 1.24 | 2.55 |
| TCGAGAAGGTTACGGGGGCATTCAGGGATGAAGA | 4.57 | 4.21 | 0.687 | 5.72 | 5.32 | 6.1 | 5.94 | 4.28 | 5.29 |
| CCGAGTAGGCTACGAGGGGGCATTCAGTGCGAAT | 0.473 | 3.15 | 0.222 | 3.4 | 1.72 | 0.0175 | 1.1 | -0.389 | 0.48 |
| TCGAGTAGGTTACGGGGGGATTCAGGGATGAAGA | 2.95 | 2.87 | 1.21 | 5.21 | 3.11 | 5.11 | 4.06 | 3.29 | 4.14 |
| TCCAGTAGGTTACGGGGGCATTCAGGGATGAAGA | 3.09 | 3.47 | 1.18 | 5.7 | 4.68 | 7.15 | 6.28 | 5.22 | 6.53 |
| CTATGTAGGTTAAGGGGGTCAGTCAGTTTGAAAG | 3.26 | 3.55 | 1.38 | 5.26 | 5.54 | 8.01 | 7.42 | 5.06 | 7.09 |
| CTATGTAGGTTATGGGGGTCATTCAGTTTGAAAG | 5.57 | 5.53 | 4.32 | 6.32 | 6.04 | 8.27 | 7.54 | 5.25 | 7.06 |
| CCGAGTGGGTTACGAGGGGGCATTCAGTGCGAAT | 2.73 | 6.93 | 0.977 | 5.8 | 3.08 | 1.75 | 2.54 | 0.567 | 1.74 |
| CTATGTAGGTTAAGGGGGTTATTCAGTTTGAAAG | 2.37 | 2.74 | 1.14 | 5.09 | 5.34 | 7.83 | 7.16 | 5.05 | 7.12 |
| CCGAGTAGGTTACGCGGGGGCATTCAGTGCGAAT | 3.18 | 6.77 | 1.34 | 6.01 | 3.32 | 2.36 | 3.3 | 1.11 | 2.24 |
| TCGAGTAGGTTAAGGGGGCATTCAGGGATGAAGA | 2.95 | 2.79 | 1.01 | 4.58 | 3.99 | 5.19 | 5.78 | 3.91 | 5.72 |
| CCGAGTAGTTTACGAGGGGGCATTCAGTGCGAAT | 1.62 | 4.8 | 0.906 | 4.15 | 2.17 | -0.276 | 1.08 | 0.469 | 1.59 |
| CCGATTAGGTTACGAGGGGGCATTCAGTGCGAAT | 2.54 | 7.34 | 1.59 | 6.42 | 3.29 | 1.45 | 2.96 | 0.437 | 2.32 |
| CTATGTAGGTTAAGGGGGTCATTCCGTTTGAAAG | 4.77 | 5.26 | 3.1 | 6.22 | 6.1 | 8.1 | 7.77 | 5.98 | 7.6 |
| CCGAGTAGGTTAAGAGGGGGCATTCAGTGCGAAT | 3.24 | 6.72 | 1.5 | 5.79 | 3.21 | 1.93 | 3.19 | 0.978 | 2.43 |
| CCGAGTAGGTTACGAGGGGGCATTCACTGCGAAT | 2.07 | 7.18 | 1.26 | 6.21 | 3.49 | 2.33 | 3.18 | 1.02 | 2.85 |
| TCGAGTAGCTTACGGGGGCATTCAGGGATGAAGA | 1.64 | 1.5 | 0.141 | 3.47 | 2.12 | – | 2.1 | 2.18 | 2.37 |
| CCGAGTCGGTTACGAGGGGGCATTCAGTGCGAAT | 0.716 | 4.66 | 1.26 | 4.05 | 1.74 | -0.00257 | 0.709 | -0.212 | 0.329 |
| CCGAGTAGGTTACGAGGGCGCATTCAGTGCGAAT | 0.0416 | 1.77 | -0.35 | 0.425 | 1.72 | 2.6 | 2.55 | -0.0123 | 1.62 |
| TCGAGTAGGTTACGTGGGCATTCAGGGATGAAGA | -0.0639 | 0.328 | -0.386 | 0.112 | 1.25 | 0.953 | 1.36 | 1.14 | 1.11 |
| CCGAGTAGGTTACGAGGGGGCATTCATTGCGAAT | 2 | 6.78 | 1.16 | 6.12 | 3.42 | 2.64 | 3.26 | 1.35 | 2.85 |
